Test results published in PubChem BioAssay (NCATS).
Inconclusive results are not listed. Unmarked numbers belong to inactive results. Activity calls are given as the source filed them. Calls come from the whole dose curve; as a rule, active = well fitted cell-killing curve with a large enough effect; inconclusive = small, poorly fitted or top-dose-only effect; inactive = flat fitted curve, though single readings scatter. Residues, ends and D or L forms follow the SMILES beside them. *: point of attachment. Cbz = O=C(OCc1ccccc1)*

experiment: qHTS of pediatric cancer cell lines to identify multiple opportunities for drug repurposing: Confirmatory screen for SK-N-SH cells (AID 1347129); details: SK-N-SH neuroblastoma cell viability; series mostly up to 46.1 µM; activity change, negative = cytotoxic: at the top concentration;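 note: cells exposed to compound for 48 h before viability read; nearly all actives have a fitted effect of over 60% in size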
From the text: Drug repurposing or repositioning has been offered as a strategy for drug development in oncology programs. This approach has special potential for childhood cancers and other rare or orphan diseases, where the expected return on new drug development has been a disincentive to pharmaceuticals.
In this project we exploit the poly-pharmacology of drugs to discover new indications via phenotypic screening of a panel of 19 well-characterized cell lines derived from solid tumors seen in children and adolescents. The goal is to identify approved drugs with previously unrecognized anticancer properties that has the potential to reveal new mechanisms and biological processes involved in carcinogenesis or drug resistance. We employed a titration-based paradigm (quantitative high-throughput screening or qHTS), where all compounds were tested at multiple concentrations for their effect on cell viability. Concentration-response curves (CRCs) were derived directly from the primary screen, and both potency and efficacy values were used to identify compounds with robust bioactivity profiles. We screened the NIH Chemical Genomics Center (NCGC) Pharmaceutical Collection (NPC) and Mechanism Interrogation Plate (MIPE) small molecule collections of approved and investigational compounds against these cell lines; and measured metabolically active cells after 48 hours of compound treatment as a proxy for cell viability.
Assay Submitter: Nathalia J. Martinez, National Center for Advancing Translational Sciences, National Institutes of Health, Rockville, MD, USA; email: natalia.martinez@nih.gov
[1] Shen, M et al. Quantitative high-throughput phenotypic screening of pediatric cancer cell lines identifies multiple opportunities for drug repurposing. Oncotarget 2017 Dec 19;9(4):4758-4772. PMID 29435139.
The cells were obtained from University of North Carolina (UNC), Pediatric Preclinical Testing Program (PPT), and Coriell Institute (CI).
qHTS cell viability assay:
Cells were assayed in growth media at a density of 500-1,000 cells/well. Five microliters of cells were dispensed into 1,536-well, white, solid-bottom, TC-treated plates (Greiner Bio One) using a multidrop dispenser and incubated at 37 degrees C, 5% CO2, under a humidified atmosphere for 5 hours. Twenty-three nanoliters of compounds and controls (neutral control DMSO or positive control bortezomib at final concentration of 2.3 µM) were subsequently transferred by Kalypsys pintool. For primary screens, the MIPE collection was tested at 11-point dilutions (final concentrations range from 0.78 nM to 46 µM) and the NPC collection at 8-point dilutions (final concentrations range from 0.59 nM to 46 µM). Compounds tested in follow-up screens were assayed at 11-point dilutions. Cells were incubated for 48 hours, followed by addition of 3 µL of CellTiter-Glo (Promega). After a 15 min incubation at room temperature, samples were analyzed for luminescence intensity using a ViewLux High-throughput CCD imager equipped with clear filters.
Potency is the fitted concentration of half-maximal effect.

| Structure (SMILES) | Potency | activity change, negative = cytotoxic |
| --- | --- | --- |
| C[C@@]12C(=O)OC(=O)[C@@]1(C)C1CCC2O1 | 5900 nM (active) |  |
| N#Cc1c(C2CCNCC2)cc(-c2c(O)cccc2OCC2CC2)nc1N | 23500 nM (active) |  |
| O=C(C=CC=Cc1ccc2c(c1)OCO2)N1CCCCC1 |  | 8.27% |
| CO[C@@H]1[C@@H](O)[C@H](O)[C@@H](n2c3c(Cl)cccc3c3c4c(c5c6cccc(Cl)c6[nH]c5c32)C(=O)NC4=O)O[C@@H]1CO | 2640 nM (active) |  |
| COc1cccc2c1C(=O)c1c(O)c3c(c(O)c1C2=O)C[C@@](O)(C(=O)CO)C[C@@H]3O[C@H]1C[C@H](N)[C@H](OC2CCCCO2)[C@H](C)O1 (stereo not given in full) | 4690 nM (active) |  |
| COc1ccc(C(C)=O)c(O)c1 |  | 3.71% |
| CN[C@@H]1C[C@H]2O[C@@](C)([C@H]1OC)n1c3ccccc3c3c4c(c5c6ccccc6n2c5c31)C(=O)N[C@H]4O | 332 nM (active) |  |
| CC(C(C)N1CC(=O)NC(=O)C1)N1CC(=O)NC(=O)C1 (stereo not given) |  | 3.32% |
| CS[C@H]1SC[C@@H]2C(=O)N(C)[C@H](C(C)C)C(=O)OC[C@H](NC(=O)c3cnc4ccccc4n3)C(=O)N[C@H](C)C(=O)N(C)[C@@H]1C(=O)N(C)[C@H](C(C)C)C(=O)OC[C@H](NC(=O)c1cnc3ccccc3n1)C(=O)N[C@H](C)C(=O)N2C | 13.2 nM (active) |  |
| Nc1ncn([C@@H]2O[C@H](CO)[C@@H](O)[C@@H]2O)c(=O)n1 | 16600 nM (active) |  |
| CC(C)C[C@@H](C=O)NC(=O)[C@H](CC(C)C)NC(=O)[C@H](CC(C)C)NC(=O)OCc1ccccc1 (Cbz-Leu-Leu-Leu-aldehyde) | 833 nM (active) |  |
| O=C(O)C[C@H](O)C[C@H](O)C=Cc1c(C2CC2)nc2ccccc2c1-c1ccc(F)cc1 | 1320 nM (active) |  |
| O=C1NCCc2[nH]c(-c3ccncc3)cc21 | 2090 nM (active) |  |
| CC[C@@]1([C@@H]2O[C@@H]([C@H]3O[C@@](O)(CO)[C@H](C)C[C@H]3C)C[C@H]2C)CC[C@H]([C@]2(C)CC[C@]3(C[C@H](O)[C@@H](C)[C@@H]([C@@H](C)[C@@H](OC)[C@H](C)C(=O)O)O3)O2)O1 | 645 nM (active) |  |
| COc1ccc(C[C@@H](C)[C@@H](C)Cc2ccc(OC)c(OC)c2)cc1OC |  | -17.3% |
| CCOC(=O)C1=C(C)NC(=S)NC1c1cccc(O)c1 (stereo not given) |  | -13.2% |
| CC(C=CC1=C(C)CCCC1(C)C)=CC=CC(C)=CC(=O)Nc1ccc(O)cc1 | 38200 nM (active) |  |
| COc1cccc2c1C(=O)c1c(O)c3c(c(O)c1C2=O)C[C@@](O)(C(=O)CO)C[C@H]3O[C@H]1C[C@H](N)[C@H](O)[C@H](C)O1 | 590 nM (active) |  |
| C=C1C(=CC=C2CCC[C@]3(C)[C@@H]([C@H](C)CCCC(C)(C)O)CC[C@@H]23)C[C@@H](O)C[C@@H]1O |  | 0.243% |
| CC(C)C[C@H](NC(=O)[C@@H](NC(=O)c1cccc(-c2ccccc2)n1)[C@@H](C)O)B(O)O | 59 nM (active) |  |

| Structure (SMILES) | Potency | activity change, negative = cytotoxic |
| --- | --- | --- |
| CC(C=CC(=O)NO)=C[C@@H](C)C(=O)c1ccc(N(C)C)cc1 | 2960 nM (active) |  |
| COC1=C2C[C@@H](C)C[C@H](OC)[C@@H](O)[C@@H](C)C=C(C)[C@H](OC(N)=O)[C@@H](OC)C=CC=C(C)C(=O)NC(=CC1=O)C2=O | 2350 nM (active) |  |
| COc1cccc2c1C(=O)c1c(O)c3c(c(O)c1C2=O)C[C@@](O)(C(=O)CO)C[C@@H]3O[C@H]1C[C@H](N)[C@@H](O)[C@H](C)O1 | 332 nM (active) |  |
| O=C(NCc1ccccc1)[C@H](Cc1ccccc1)NC(=O)[C@@H]1O[C@@H]1C(=O)NCCc1ccc(O)cc1 |  | -5.2% |
| CC(=O)SCC(Cc1ccccc1)C(=O)NCC(=O)OCc1ccccc1 (stereo not given) |  | -12.1% |
| CCc1cnn2c(NCc3ccc[n+]([O-])c3)cc(N3CCCC[C@@H]3CCO)nc12 |  | 3% |
| C[N+](C)([O-])CCNc1ccc(NCC[N+](C)(C)[O-])c2c1C(=O)c1c(O)ccc(O)c1C2=O |  | -20.3% |
| COC(=O)C=CC(=O)OC |  | -0.214% |
| CCN(CC)Cc1ccc2cc(COC(=O)Nc3ccc(C(=O)NO)cc3)ccc2c1 |  | 0.586% |
| Cc1cnc(Nc2ccc(N3CCN(C)CC3)cc2)nc1Nc1cccc(S(=O)(=O)NC(C)(C)C)c1 | 2350 nM (active) |  |
| C[C@@H](Oc1ccc2[nH]nc(C=Cc3cnn(CCO)c3)c2c1)c1c(Cl)cncc1Cl |  | -25.2% |
| COC(=O)[C@@H]1[C@H]2C[C@@H]3c4[nH]c5ccccc5c4CCN3C[C@@H]2CC[C@@H]1O |  | 8.22% |
| Cc1ncc(-c2ccnc(Nc3ccc(S(C)(=O)=O)cc3)n2)n1C(C)C | 4180 nM (active) |  |
| CC(C)NC[C@@H](C(=O)N1CCN(c2ncnc3c2[C@H](C)C[C@H]3O)CC1)c1ccc(Cl)cc1 | 16600 nM (active) |  |
| CC(=O)ON=C1C(c2c(O)[nH]c3cc(Br)ccc23)=Nc2ccccc21 | 23500 nM (active) |  |
| NC(=O)Nc1sc(-c2ccc(F)cc2)cc1C(N)=O | 14800 nM (active) |  |
| CCCCC(=O)O[C@]1(C(=O)CO)[C@@H](C)C[C@H]2[C@@H]3CCC4=CC(=O)C=C[C@]4(C)[C@@]3(F)[C@@H](O)C[C@@]21C |  | 8.06% |
| CNC(=O)c1cccc(-c2ccc3c(N4CCOC[C@H]4C)nc(N4CCOC[C@H]4C)nc3n2)c1 | 2640 nM (active) |  |
| C#CCC(Cc1cnc2nc(N)nc(N)c2n1)c1ccc(C(=O)N[C@@H](CCC(=O)O)C(=O)O)cc1 (stereo not given in full) |  | -3.54% |
| O=C1c2c(O)cccc2[C@@H]([C@@H]2O[C@H](CO)[C@@H](O)[C@H](O)[C@H]2O)c2cc(CO)cc(O)c21 |  | -1.67% |
